# In article PMC5540273 (PLoS ONE, 2017):
# How the values were obtained:
# Conditions in all cases: concentration: 1 μM, replicates: in singlicate; n = 1
# [1] = system: FYN
# [2] = system: GAK
# [3] = system: T1, GCN2(Kin.Dom.2,S808G)
# T1 construct: gene EIF2AK4
# [4] = system: GRK1
# [5] = system: T2, GRK2
# T2 construct: gene ADRBK1
# [6] = system: T3, GRK3
# T3 construct: gene ADRBK2
# [7] = system: GRK4
# [8] = system: GRK7
# [9] = system: GSK3A
# [10] = system: GSK3B
# [11] = system: T4, HASPIN
# T4 construct: gene GSG2
# [12] = system: HCK
# [13] = system: HIPK1
# [14] = system: HIPK2
# [15] = system: HIPK3
# [16] = system: HIPK4
# [17] = system: HPK1
# [18] = system: HUNK
# [19] = system: ICK
# [20] = system: IGF1R
# 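Also: KINOMEscan kinase panel screen.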
Structure (SMILES),%Inh [1] [%],%Inh [2] [%],%Inh [3] [%],%Inh [4] [%],%Inh [5] [%],%Inh [6] [%],%Inh [7] [%],%Inh [8] [%],%Inh [9] [%],%Inh [10] [%],%Inh [11] [%],%Inh [12] [%],%Inh [13] [%],%Inh [14] [%],%Inh [15] [%],%Inh [16] [%],%Inh [17] [%],%Inh [18] [%],%Inh [19] [%],%Inh [20] [%]
O=C(Nc1c(F)cccc1F)c1cc(C(=O)c2ccccc2F)c[nH]1 [GSK1326180],0,0,0,0,0,35,0,0,10,1,22,0,0,44,0,0,50,24,0,18
Nc1ncnc2scc(-c3ccc(NC(=O)Cc4cc(F)ccc4F)cc3)c12.O=C(O)C(F)(F)F [SB-731254-M],0,26,19,24,0,0,15,29,3,24,0,66,18,23,26,2,44,0,12,0
CCNc1nccc(-c2c(-c3ccc(F)cc3)ncn2C2CCN(C)CC2)n1,0,57,0,0,0,0,0,0,21,0,0,0,39,70,66,0,0,0,0,0
Cc1nn2c(=O)cc(N3CCO[C@H](C)C3)nc2n1Cc1cccc(Cl)c1Cl [GSK2373693],7,8,0,11,0,17,3,0,0,69,3,22,10,30,78,0,25,0,15,10
COc1cc(Nc2ccnc3cc(-c4ccncc4)ccc23)cc(OC)c1OC.Cl [GW494610],75,84,0,4,0,35,5,0,10,0,40,83,0,0,13,0,0,52,0,0
Cc1ccc(O)cc1Nc1ccnc2ccc(C(C)(C)C)cc12 [GW856805],96.5,61,5,28,0,28,17,37,0,28,44,93.8,20,0,28,0,0,0,37,0
Fc1cc(Cl)ccc1Nc1ccnc2cc(-c3ccc(CN4CCOCC4)o3)ccc12 [GW560109],90.9,84,13,5,0,46,2,0,1,24,0,96.7,0,0,26,0,27,62,0,12
Cn1cc(-c2ccc3c(c2)CCN3C(=O)Cc2cc(F)cc(F)c2F)c2c(N)ncnc21 [GSK2634140],0,17,40,11,0,0,0,0,0,1,32,0,0,0,15,0,57,12,0,21
COc1ccc(C)c(Nc2ccnc(Nc3ccc(-c4cnc[nH]4)cc3)n2)c1.Cl [GW784041],56,52,100,0,0,0,27,15,32,0,0,63,48,0,0,30,0,0,0,12
CC(C)c1nc(-c2cccc(NS(=O)(=O)c3c(F)cccc3F)c2)c(-c2ccnc(Nc3ccc(N4CCOCC4)nc3)n2)s1.Cl [GSK1723980],98.6,91.2,100,9,0,0,0,0,74,15,0,98.3,93.2,57,69,83,55,0,32,0
